# Assay results taken from article PMC7862700, “An all-to-all approach to the identification of sequence-specific readers for epigenetic DNA modifications on cytosine”.
# Target: T1, ELF3 (Homo sapiens, UniProt P78545 1-371)
# T1 sequence: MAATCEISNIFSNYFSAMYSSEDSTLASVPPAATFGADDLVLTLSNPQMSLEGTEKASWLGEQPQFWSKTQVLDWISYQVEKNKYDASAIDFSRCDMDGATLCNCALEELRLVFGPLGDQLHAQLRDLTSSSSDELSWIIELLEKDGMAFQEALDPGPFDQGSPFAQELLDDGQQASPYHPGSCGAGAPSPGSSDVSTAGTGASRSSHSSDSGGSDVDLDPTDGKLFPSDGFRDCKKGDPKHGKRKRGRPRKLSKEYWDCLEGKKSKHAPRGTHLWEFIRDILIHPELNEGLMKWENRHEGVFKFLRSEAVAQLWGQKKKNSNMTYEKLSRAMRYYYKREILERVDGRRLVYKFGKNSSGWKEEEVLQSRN
# Assay: DAPPL (digital affinity profiling via proximity ligation, sequencing); 10 mM Tris-HCl pH 7.5, 50 mM NaCl, 1 mM DTT, 4% glycerol, room temperature, 30 min; GST-TFs on glutathione beads, 16-mer random dsDNA library, 0.1% formaldehyde crosslink after washing; high values mean tight binding
# Settings: protein: recombinant; tags: N-terminal GST; dsDNA, one strand shown
# Outline: (§1)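 Each value of binding signal is a hexamer's read frequency for a factor divided by the same hexamer's frequency in the tag-only sample. Barcoded, bead-captured GST fusions of human transcription factors made in yeast were pooled with that sample and incubated with 200 nmole of a random double-stranded 16-mer DNA library in Tris/NaCl/DTT/glycerol buffer at room temperature for 30 min. Washing, 0.1% formaldehyde crosslinking, proximity ligation, PCR and Illumina NextSeq500 sequencing followed.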
row,Sequence,binding signal
1,CAGTAT,"1.1 fold enrichment (6-mer frequency, TF over GST control)"
2,GTGCAA,"1.07 fold enrichment (6-mer frequency, TF over GST control)"
3,GCCACA,"1.07 fold enrichment (6-mer frequency, TF over GST control)"
4,TCAGTA,"1.08 fold enrichment (6-mer frequency, TF over GST control)"
5,GATACC,"1 fold enrichment (6-mer frequency, TF over GST control)"
6,AGATGT,"1.04 fold enrichment (6-mer frequency, TF over GST control)"
7,TGAACG,"1.16 fold enrichment (6-mer frequency, TF over GST control)"
8,CAAGCC,"1.12 fold enrichment (6-mer frequency, TF over GST control)"
9,TGTTAG,"1 fold enrichment (6-mer frequency, TF over GST control)"
10,AGGTAA,"1.11 fold enrichment (6-mer frequency, TF over GST control)"

# Target: CRX (Homo sapiens, UniProt O43186 1-299)
# Assay: as above
# Settings: protein: recombinant; tags: N-terminal GST; dsDNA, one strand shown
# Outline: as §1
# Chain of CRX (O43186 whole entry): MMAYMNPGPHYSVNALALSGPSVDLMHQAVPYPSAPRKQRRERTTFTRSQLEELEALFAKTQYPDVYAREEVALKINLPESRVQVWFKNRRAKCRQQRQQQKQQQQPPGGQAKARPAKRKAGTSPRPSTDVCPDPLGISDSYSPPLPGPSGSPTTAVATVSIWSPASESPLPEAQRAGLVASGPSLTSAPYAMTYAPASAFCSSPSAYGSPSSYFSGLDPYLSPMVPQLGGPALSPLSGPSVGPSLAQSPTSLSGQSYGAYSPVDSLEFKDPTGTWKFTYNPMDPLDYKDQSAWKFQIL
row,Sequence,binding signal
1,AAAGTC,"1.01 fold enrichment (6-mer frequency, TF over GST control)"
2,GCGTTA,"1.06 fold enrichment (6-mer frequency, TF over GST control)"
3,TCAGTA,"1.07 fold enrichment (6-mer frequency, TF over GST control)"
4,AAGCCA,"1.12 fold enrichment (6-mer frequency, TF over GST control)"
5,TCTGAG,"1.04 fold enrichment (6-mer frequency, TF over GST control)"
6,ATAACG,"1 fold enrichment (6-mer frequency, TF over GST control)"
7,GATTGA,"1.11 fold enrichment (6-mer frequency, TF over GST control)"
8,AGGTAA,"1.14 fold enrichment (6-mer frequency, TF over GST control)"

# Target: ETV1 (Homo sapiens, UniProt P50549 1-477)
# Assay: as above
# Settings: protein: recombinant; tags: N-terminal GST; dsDNA, one strand shown
# Outline: as §1
# Chain of ETV1 (P50549 whole entry): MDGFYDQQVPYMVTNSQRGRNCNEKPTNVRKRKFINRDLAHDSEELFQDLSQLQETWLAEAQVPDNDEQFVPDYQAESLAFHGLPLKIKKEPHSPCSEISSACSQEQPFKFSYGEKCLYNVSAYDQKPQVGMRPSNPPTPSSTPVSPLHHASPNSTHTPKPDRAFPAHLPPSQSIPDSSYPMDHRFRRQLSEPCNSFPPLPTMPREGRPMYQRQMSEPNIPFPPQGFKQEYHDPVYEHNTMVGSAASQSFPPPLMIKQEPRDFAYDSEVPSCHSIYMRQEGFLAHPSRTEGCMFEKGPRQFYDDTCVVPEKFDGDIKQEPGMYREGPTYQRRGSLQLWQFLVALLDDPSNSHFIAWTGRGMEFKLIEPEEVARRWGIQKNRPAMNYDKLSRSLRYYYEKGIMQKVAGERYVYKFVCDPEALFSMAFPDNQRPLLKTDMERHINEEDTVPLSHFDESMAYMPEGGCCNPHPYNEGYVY
row,Sequence,binding signal
1,CCACCA,"1.02 fold enrichment (6-mer frequency, TF over GST control)"
2,GTGCAA,"1.05 fold enrichment (6-mer frequency, TF over GST control)"
3,GCCACA,"1.08 fold enrichment (6-mer frequency, TF over GST control)"
4,GATACC,"1 fold enrichment (6-mer frequency, TF over GST control)"
5,CAACGG,"1.01 fold enrichment (6-mer frequency, TF over GST control)"
6,GTTGCC,"1.05 fold enrichment (6-mer frequency, TF over GST control)"
7,TGAACG,"1.02 fold enrichment (6-mer frequency, TF over GST control)"
8,AGGTAA,"1.02 fold enrichment (6-mer frequency, TF over GST control)"

# Target: T2, ERF (Homo sapiens, UniProt P50548 1-548)
# T2 sequence: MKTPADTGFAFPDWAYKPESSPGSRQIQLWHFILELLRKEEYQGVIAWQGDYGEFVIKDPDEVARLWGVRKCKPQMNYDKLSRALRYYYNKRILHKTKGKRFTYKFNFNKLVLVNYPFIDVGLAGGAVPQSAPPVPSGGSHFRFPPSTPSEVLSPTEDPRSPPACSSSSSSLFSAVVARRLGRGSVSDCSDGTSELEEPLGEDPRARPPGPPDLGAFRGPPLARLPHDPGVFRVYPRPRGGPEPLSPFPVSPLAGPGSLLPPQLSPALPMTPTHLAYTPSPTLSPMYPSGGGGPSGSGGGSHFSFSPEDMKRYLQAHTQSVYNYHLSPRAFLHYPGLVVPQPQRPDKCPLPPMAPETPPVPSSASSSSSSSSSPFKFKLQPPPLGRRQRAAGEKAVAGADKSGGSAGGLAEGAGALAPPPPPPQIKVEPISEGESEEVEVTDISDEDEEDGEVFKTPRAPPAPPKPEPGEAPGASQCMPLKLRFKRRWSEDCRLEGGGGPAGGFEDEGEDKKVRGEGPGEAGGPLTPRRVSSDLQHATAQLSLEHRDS
# Assay: as above
# Settings: protein: recombinant; tags: N-terminal GST; dsDNA, one strand shown
# Outline: as §1
row,Sequence,binding signal
1,CAGTAT,"1.1 fold enrichment (6-mer frequency, TF over GST control)"
2,ACACAG,"1.04 fold enrichment (6-mer frequency, TF over GST control)"
3,CAACGG,"1.08 fold enrichment (6-mer frequency, TF over GST control)"
4,AGGTAA,"1.06 fold enrichment (6-mer frequency, TF over GST control)"

# Target: T3, ETV3L (Homo sapiens, UniProt Q6ZN32 1-361)
# T3 sequence: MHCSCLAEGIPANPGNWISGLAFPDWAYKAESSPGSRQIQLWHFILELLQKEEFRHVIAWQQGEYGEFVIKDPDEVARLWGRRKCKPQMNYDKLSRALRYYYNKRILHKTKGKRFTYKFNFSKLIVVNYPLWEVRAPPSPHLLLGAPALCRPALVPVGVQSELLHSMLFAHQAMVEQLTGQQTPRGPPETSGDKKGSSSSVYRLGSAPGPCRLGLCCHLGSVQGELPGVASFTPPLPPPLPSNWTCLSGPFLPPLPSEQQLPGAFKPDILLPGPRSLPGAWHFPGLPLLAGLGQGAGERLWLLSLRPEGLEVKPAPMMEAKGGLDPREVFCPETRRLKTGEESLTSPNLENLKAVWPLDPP
# Assay: as above
# Settings: protein: recombinant; tags: N-terminal GST; dsDNA, one strand shown
# Outline: as §1
row,Sequence,binding signal
1,CAGTAT,"1.02 fold enrichment (6-mer frequency, TF over GST control)"
2,GCGTTA,"1.04 fold enrichment (6-mer frequency, TF over GST control)"
3,CCACCA,"1.04 fold enrichment (6-mer frequency, TF over GST control)"
4,GTCATT,"1.01 fold enrichment (6-mer frequency, TF over GST control)"
5,ACACAG,"1.05 fold enrichment (6-mer frequency, TF over GST control)"
6,GTTGTG,"1.02 fold enrichment (6-mer frequency, TF over GST control)"
7,AGATGT,"1 fold enrichment (6-mer frequency, TF over GST control)"
8,ACGCGT,"1.02 fold enrichment (6-mer frequency, TF over GST control)"
9,TCTGAG,"1.01 fold enrichment (6-mer frequency, TF over GST control)"
10,GTTGCC,"1.03 fold enrichment (6-mer frequency, TF over GST control)"
11,GGCCTG,"1.04 fold enrichment (6-mer frequency, TF over GST control)"
12,GCGCAC,"1.03 fold enrichment (6-mer frequency, TF over GST control)"

# Target: T4, ETS2 (Homo sapiens, UniProt P15036 1-469)
# T4 sequence: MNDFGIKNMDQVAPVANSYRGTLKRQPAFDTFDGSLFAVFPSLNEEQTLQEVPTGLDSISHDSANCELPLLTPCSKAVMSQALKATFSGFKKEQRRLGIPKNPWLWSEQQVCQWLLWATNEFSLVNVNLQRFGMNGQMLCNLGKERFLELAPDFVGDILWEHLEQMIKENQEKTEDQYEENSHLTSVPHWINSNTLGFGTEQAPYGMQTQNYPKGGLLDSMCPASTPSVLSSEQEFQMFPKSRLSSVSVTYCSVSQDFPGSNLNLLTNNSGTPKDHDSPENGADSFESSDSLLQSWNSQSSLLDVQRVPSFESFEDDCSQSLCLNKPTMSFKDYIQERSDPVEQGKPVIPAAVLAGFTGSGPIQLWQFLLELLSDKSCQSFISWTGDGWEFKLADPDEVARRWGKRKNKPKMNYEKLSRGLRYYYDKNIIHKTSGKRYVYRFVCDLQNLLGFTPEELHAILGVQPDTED
# Assay: as above
# Settings: protein: recombinant; tags: N-terminal GST; dsDNA, one strand shown
# Outline: as §1
row,Sequence,binding signal
1,CAGTAT,"1.02 fold enrichment (6-mer frequency, TF over GST control)"
2,AAAGTC,"1.03 fold enrichment (6-mer frequency, TF over GST control)"
3,CCACCA,"1.05 fold enrichment (6-mer frequency, TF over GST control)"
4,ACGCGT,"1.01 fold enrichment (6-mer frequency, TF over GST control)"
5,ATAACG,"1.05 fold enrichment (6-mer frequency, TF over GST control)"

# Target: T5, SPDEF (Homo sapiens, UniProt O95238 1-335)
# T5 sequence: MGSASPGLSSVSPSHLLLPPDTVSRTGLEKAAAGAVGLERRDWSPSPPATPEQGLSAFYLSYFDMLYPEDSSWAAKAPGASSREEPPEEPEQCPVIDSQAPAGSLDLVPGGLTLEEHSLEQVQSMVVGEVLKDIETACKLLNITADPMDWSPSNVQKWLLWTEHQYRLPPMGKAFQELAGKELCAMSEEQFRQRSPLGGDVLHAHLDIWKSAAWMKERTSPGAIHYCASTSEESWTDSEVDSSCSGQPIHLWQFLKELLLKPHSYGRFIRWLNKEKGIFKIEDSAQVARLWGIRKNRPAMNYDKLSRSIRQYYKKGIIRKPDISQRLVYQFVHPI
# Assay: as above
# Settings: protein: recombinant; tags: N-terminal GST; dsDNA, one strand shown
# Outline: as §1
row,Sequence,binding signal
1,CCACCA,"1.01 fold enrichment (6-mer frequency, TF over GST control)"
2,CGGTCC,"1.04 fold enrichment (6-mer frequency, TF over GST control)"
3,GATACC,"1.04 fold enrichment (6-mer frequency, TF over GST control)"
4,GATCCG,"1.65 fold enrichment (6-mer frequency, TF over GST control)"
5,GTGTTG,"1.01 fold enrichment (6-mer frequency, TF over GST control)"
6,TGTTAG,"1.03 fold enrichment (6-mer frequency, TF over GST control)"
7,GCATAT,"1.01 fold enrichment (6-mer frequency, TF over GST control)"
8,AGGTAA,"1 fold enrichment (6-mer frequency, TF over GST control)"

# Target: T6, ETV7 (Homo sapiens, UniProt Q9Y603 1-341)
# T6 sequence: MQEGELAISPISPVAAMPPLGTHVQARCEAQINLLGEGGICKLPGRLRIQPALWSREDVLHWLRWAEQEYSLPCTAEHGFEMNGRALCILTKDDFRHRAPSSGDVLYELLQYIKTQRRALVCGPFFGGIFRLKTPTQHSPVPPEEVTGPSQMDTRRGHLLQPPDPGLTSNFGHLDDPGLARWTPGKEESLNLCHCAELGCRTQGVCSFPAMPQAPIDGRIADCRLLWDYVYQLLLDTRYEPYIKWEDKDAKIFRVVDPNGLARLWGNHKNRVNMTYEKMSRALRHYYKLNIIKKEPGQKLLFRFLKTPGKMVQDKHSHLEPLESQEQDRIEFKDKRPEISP
# Assay: as above
# Settings: protein: recombinant; tags: N-terminal GST; dsDNA, one strand shown
# Outline: as §1
row,Sequence,binding signal
1,GGCTGC,"1.14 fold enrichment (6-mer frequency, TF over GST control)"
2,AAAGTC,"1.05 fold enrichment (6-mer frequency, TF over GST control)"
3,GTCATT,"1.01 fold enrichment (6-mer frequency, TF over GST control)"
4,ACACAG,"1.13 fold enrichment (6-mer frequency, TF over GST control)"
5,AGATGT,"1.04 fold enrichment (6-mer frequency, TF over GST control)"
6,TCTGAG,"1.05 fold enrichment (6-mer frequency, TF over GST control)"
7,GTTGCC,"1.04 fold enrichment (6-mer frequency, TF over GST control)"
8,GGCCTG,"1.03 fold enrichment (6-mer frequency, TF over GST control)"
9,CAAGCC,"1.02 fold enrichment (6-mer frequency, TF over GST control)"
10,GCATAT,"1.08 fold enrichment (6-mer frequency, TF over GST control)"

# Target: T7, ETV3 (Homo sapiens, UniProt P41162-2 1-143)
# T7 sequence: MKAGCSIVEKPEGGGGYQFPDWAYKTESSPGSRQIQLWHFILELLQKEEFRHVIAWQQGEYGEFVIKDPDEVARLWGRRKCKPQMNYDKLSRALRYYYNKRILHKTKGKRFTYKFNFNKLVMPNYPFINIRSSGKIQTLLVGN
# Assay: as above
# Settings: protein: recombinant; tags: N-terminal GST; dsDNA, one strand shown
# Outline: as §1
row,Sequence,binding signal
1,TCAGTA,"1.03 fold enrichment (6-mer frequency, TF over GST control)"
2,CAACGG,"1.01 fold enrichment (6-mer frequency, TF over GST control)"
3,ATAACG,"1.05 fold enrichment (6-mer frequency, TF over GST control)"
4,CAAGCC,"1.02 fold enrichment (6-mer frequency, TF over GST control)"
5,GTAGCG,"1.01 fold enrichment (6-mer frequency, TF over GST control)"
